About 83,000 compounds went through this panel and 20% of them were active in at least one assay; those are over-represented in the sample as a whole.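 For each line, cells grew in 96-well plates with the test compound present at a single concentration for 48 hours.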 Unmarked numbers belong to inactive results. The source made the active and inactive calls. Rule for the calls: active = growth percent below 10; inactive = the rest.
Assays:
Assay in all cases: NCI-60 one-dose screen, 48 h (100 = growth as untreated, 0 = no growth, -100 = all killed)
Settings in all cases: 10 µM unless noted
[1] = system: NCI-H23 lung
[2] = system: NCI-H226 lung
[3] = system: HOP-62 NSCLC
[4] = system: NCI-H460 lung
[5] = system: NCI-H522 lung
[6] = system: A549/ATCC NSCLC
[7] = system: 786-0 renal
[8] = system: DU-145 prostate
[9] = system: MALME-3M melanoma
[10] = system: MDA-MB-231 breast
[11] = system: RXF 393 renal
[12] = system: SF-268 CNS
[13] = system: SF-295 CNS
[14] = system: SF-539 CNS
[15] = system: UACC-257 melanoma
[16] = system: M14 melanoma
[17] = system: HCT-15 colon
[18] = system: COLO 205 colon
[19] = system: K-562 leukemia
[20] = system: NCI-H322M lung

SMILES | growth [1] | growth [2] [%] | growth [3] | growth [4] | growth [5] | growth [6] | growth [7] [%] | growth [8] | growth [9] | growth [10] | growth [11] | growth [12] | growth [13] | growth [14] | growth [15] | growth [16] | growth [17] | growth [18] | growth [19] | growth [20] [%]
NNC(=O)C1CC2c3ccccc3C1c1ccccc12 (configuration not stated) | 101% | 101 | 112% | 115% | 87% | 113% | 105 | 115% | 123% | 102% | 116% | 98.7% | 105% | 99% | 118% | 111% | 111% |  |  | 
COc1ccc(C(=O)/C=C/c2c(Cl)nc3c(c(C)nn3-c3ccccc3)c2-c2ccc(Br)cc2)cc1 | 105% | 97.3 | 104% | 106% | 98.6% | 104% | 91.5 | 112% | 102% | 105% | 101% | 103% | 103% |  | 108% |  | 102% | 111% |  | 
c1ccc2c(c1)[nH]c1c2cc[n+]2cc3c(cc12)CCCC3 | 40.6% | 35.5 | 18.8% | 15.2% |  | 64% | 48.7 | 40.9% | 3.13% (active) | 31.4% | 76.8% | 23% |  | 37.6% | 38.4% |  | 96.9% | 36.3% | 16.9% | 
CC1=NN(c2ccccc2Cl)C(=O)/C1=C\c1cn(S(=O)(=O)c2ccc(C)cc2)c2ccccc12 |  | 79.9 | 62.3% | 119% | 107% | 109% | 94.9 | 114% | 114% | 85.4% | 137% | 104% | 114% | 114% | 115% | 82.1% | 105% | 142% | 138% | 105
CCOC(=O)c1cc(-c2cccnc2)nc2c(Cl)cc(Cl)cc12 | 89.6% | 98.9 | 92.5% | 106% | 93.6% | 74.9% | 72.5 | 103% | 124% | 103% |  | 73% | 90.2% | 79.6% | 120% | 117% | 96.6% | 121% | 105% | 
Cc1ccc(C(=O)Nc2ccc(Cl)cc2C(=O)NCc2ccccc2)cc1 | 96.7% | 92.9 | 88.3% | 92.4% | 53.9% | 85.9% | 97.8 | 96% | 88.9% | 95.8% | 87.4% | 94.2% |  | 82.3% | 85.2% | 74.9% | 57.4% | 97.4% | 30% | 
Cn1[nH]cc(/C=N/C(N)=O)c1=O | 104% | 111 | 111% | 109% | 121% | 106% | 99.8 |  | 121% | 101% |  |  | 115% | 113% | 119% | 107% | 105% | 110% | 103% | 
O=C(/C=C/c1cc2ccccc2[nH]c1=O)c1ccc(O)cc1 | 56.9% | 98.7 | 42.5% | 1.97% (active) | -44.1% (active) |  | 62.6 | -44.1% (active) | 83.7% | 59.5% | 0.37% (active) | 20.4% | 54% | 23.3% | 92.6% | 76% | 35.2% | 105% | 5.94% (active) | 
COc1ccc2c(c1)[nH]c(=O)c1c3cc(OC)c(OC)cc3cn21 | 42.5% | 44.6 | 47.4% | 6.39% (active) | -2.16% (active) | -22.1% (active) | 32.1 | -87.2% (active) | 56.7% | 26.4% | 0.926% (active) | 9.67% (active) | 13.6% | 10.7% | 82.6% | 23.6% | -6.44% (active) |  | 0.148% (active) | 
Cn1cc(-c2csc(-c3cn(C)c4ncccc34)n2)c2cc(Br)cnc21 | 82% | 101 | 100% | 95.4% | 98.7% | 87% | 93.8 |  | 107% | 61.9% | 81.2% | 105% | 82.1% | 109% | 96.2% | 80.7% | 81.1% |  |  | 
CCCC[N+](CCCC)=c1ccc2nc3c(C)cc(N(CC)CC)cc3sc-2c1 | -36.2% (active) | 18.4 | -23.4% (active) | 2.83% (active) | -17.1% (active) | 16.7% |  | 13.7% | -78.6% (active) | -29.4% (active) | -25.8% (active) | 10.4% | -24.4% (active) | -62.5% (active) | -41% (active) | 7.11% (active) | -33.5% (active) | -41.1% (active) | -49.1% (active) | 
CCOC(=O)/C=C(/C)Sc1cc(O)c2ccccc2c1O | -71.4% (active) | 89.4 | 157% | -64% (active) | 12.7% | -34.1% (active) | 159 | -100% (active) | -90% (active) | 14.7% | 46.1% | 32.8% | 30.2% | 5.78% (active) | 5.04% (active) |  | -12.6% (active) | 46.6% | 17.6% | 
CN1CCN(CC(=O)Nc2nc3c(s2)Nc2cc(Cl)c(Cl)cc2NC3=O)CC1 | 106% | 96.1 | 98.3% | 104% | 77% | 95.9% | 99.2 | 117% | 107% | 123% |  | 111% | 108% | 107% | 87.9% | 105% | 104% | 107% | 81.3% | 
COc1ccc2c(c1)nc(N)c1c3ccccc3cn21 | 79.1% | 95.3 | 85.6% | 72.4% | 58.1% | 75.9% | 92.7 |  | 65.2% | 85.5% | 77.1% | 81% | 79.5% | 94.3% | 85.9% | 63.1% | 56.4% |  |  | 
Oc1ccc(-c2nn(-c3ccccc3)cc2-c2nc3ccccc3s2)cc1 | 89.6% | 85.9 | 104% | 91.3% | 101% | 91.2% | 105 | 106% | 98.8% | 81.5% | 104% | 97.3% | 106% | 102% | 107% | 101% | 81.6% | 106% | 78.6% | 
Cn1cc(-c2nc(-c3c[nH]c4ncc(F)cc34)cs2)c2cccnc21 | 92.1% | 98.8 | 108% | 96.3% | 140% | 107% | 94.4 |  | 101% | 68.8% | 98.3% | 116% | 107% | 113% | 119% | 86.6% | 97.1% |  |  | 
CC[N+](C)(CC)CCCC(C)Nc1ccnc2cc(Cl)ccc12 (configuration not stated) | 102% | 96.3 | 113% | 102% | 108% | 107% |  | 97.7% | 104% | 114% | 125% | 91.4% | 108% | 105% | 107% | 109% | 110% | 107% |  | 
Clc1nc(Cl)c2ncn(-c3ccccc3)c2n1 | 99.9% | 93.4 | 99.4% | 89.2% | -68.9% (active) | 95.3% | 88.5 | 36.7% | 48.4% | 63.1% | 56.1% | 68.8% | 106% | 85.2% | 67% | 35.6% | 44.8% |  | 36.2% | 

From PubChem BioAssay (NCI)
